From PubChem BioAssay (NCATS) come the findings set out here.

Records with an inconclusive call do not appear. Unmarked numbers belong to inactive results. Calls of active or inactive are those of the source. Calls come from the whole dose curve; as a rule, active = well fitted inhibition curve with a large enough effect; inconclusive = small, poorly fitted or top-dose-only effect; inactive = flat fitted curve, though single readings scatter.

Assay [1] relates to CRL-7250. In words: Cytotoxic Profiling of Annotated Libraries Using Quantitative High-Throughput Screening (AID 1296008). Note: nearly all actives have a fitted effect of over 60% in size. As to conditions: Five cell lines viability, CellTiter-Glo ATP luminescence, 48-72 h; max response: stronger effect = lower value. A digest of the protocol:
(§1)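 Cytotoxicity was measured as CellTiter-Glo ATP luminescence, read after 10 min at room temperature. Compound treatment of the cells lasted 48 or 72 hr at 37 degrees Celsius in a qHTS format.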

The subject of assay [2] is HEK293. The assay is described as above. As to conditions: Five cell lines viability, CellTiter-Glo ATP luminescence, 48-72 h; max response: stronger effect = lower value. The gist of the method: as §1
% is set by controls: 0 for no effect and ±100 for the full control effect; potency is the fitted concentration of half-maximal effect.

On to `CCCC(=O)C1CCN(c2ncnc3c2CN(C(=O)c2ccc(-c4ccccc4)cc2)CC3)CC1`, for which the max response in assay [1] was -7.29%. In assay [2], the Potency was 18.4 µM (active).
For `COC(=O)[C@@H](O)[C@H]1[C@@]2(C)CC3(O)[C@@H](C(=O)[C@H]2O)[C@]24O[C@]25CC(=O)O[C@@H](c2ccoc2)[C@]5(C)CCC4[C@]13C` (stereo partly drawn), the compound was classed as inactive in assay [1]. Further, the max response in assay [2] was -0.209%.
Regarding `OC[C@H]1O[C@@H](O[C@H]2[C@H](OCCc3ccccc3)O[C@H](CO)[C@@H](O)[C@@H]2O)[C@H](O)[C@@H](O)[C@@H]1O`, the call in assay [1] was inactive. In assay [2], the max response was -0.444%.
Take `CN(C)C/C=C/C(=O)Nc1cc2c(Nc3ccc(F)c(Cl)c3)ncnc2cc1OC1CCOC1` (stereo not drawn): the Potency is 11.6 µM (active) in assay [1] and 5.8 µM (active) in assay [2].
Take `CC(=O)O[C@@H]1C[C@@H](OC(C)=O)C(C)(C)/C=C/[C@H](C)[C@H](OC(C)=O)[C@@]2(O)C[C@H](C)[C@H](OC(=O)c3ccccc3)[C@@H]2/C=C/1C`: the max response was -20.7% in assay [1] and -1.35% in assay [2].
In the case of `CC1(C)CC[C@]2(C(=O)O[C@@H]3O[C@H](CO)[C@@H](O)[C@H](O)[C@H]3O)CC[C@]3(C)C(=CCC4[C@@]5(C)C[C@@H](O)[C@H](O)C(C)(C)C5CC[C@]43C)C2[C@@H]1O` (stereo partly drawn), the max response in assay [1] was 0.543%; in assay [2], 0.957%.
In the same order, the values of `CC1CC(O)/C=C/C(O)C(O)CC(=O)Cc2c(Cl)c(O)cc(O)c2C(=O)O1` (stereo not drawn) are 2.61% and 0.716%.
Consider `CO[C@H]1O[C@@H]2O[C@]3(C)CC[C@H]4[C@H](C)CC[C@@H]([C@H]1C)[C@@]24OO3`, for which the max response in assay [1] was -2.96%. Moreover, the Potency in assay [2] is 10.3 µM (active).
Consider `COC(=O)CCc1cc2ccoc2c(OC)c1O[C@@H]1O[C@H](CO)[C@@H](O)[C@H](O)[C@H]1O`, for which the max response in assay [1] was -7.38%; in assay [2], -10.4%.
Consider `C=C1C[C@]23C[C@H]1CC[C@H]2C1=C[C@H]2OC(=O)[C@@](C)([C@H]1[C@@H]3C(=O)O)[C@H]2O`, for which the max response is 2.1% in assay [1] and 4.48% in assay [2].
For `COc1cc2c(NC3CCN(CC4CCCCC4)CC3)nc(N3CCCN(C(C)C)CC3)nc2cc1OCCCN1CCCCC1`, the results for the Potency in assay [1] and in assay [2] were 4.61 µM (active) and 3.26 µM (active), respectively.
In the case of `CC(=O)O[C@H]1[C@@H](O)[C@H](O[C@H]2[C@@H]3C=CO[C@@H](O[C@H]4O[C@@H](CO)[C@H](O)[C@@H](O)[C@@H]4O)[C@@H]3[C@@]3(CO)O[C@@H]23)O[C@@H](C)[C@@H]1OC(=O)/C=C/c1ccccc1`, the figures for the max response in assay [1] and in assay [2] were -1.67% and 4.7%, respectively.
Regarding `FC(F)(F)c1cc(-c2ncn(/C=C\c3nnco3)n2)cc(C(F)(F)F)c1`, the max response in assay [1] was -13.3%. For the same compound, in assay [2], the Potency was 3.26 µM (active).
For the compound `CC(C)=CC/C=C(\C)[C@H]1CC[C@]2(C)[C@@H]1[C@H](O)C[C@@H]1[C@@]3(C)CC[C@H](O)C(C)(C)[C@@H]3[C@@H](O[C@@H]3O[C@H](CO)[C@@H](O)[C@H](O)[C@H]3O)C[C@]12C`, the max response was 2.02% in assay [1] and -11.4% in assay [2].
As for `CC(=O)O[C@H]1CC(C)(C)CC2[C@@]13[C@H](O)C[C@]1(C)[C@@]2(CCC2[C@@]4(C)CC[C@H](O[C@@H]5OC[C@H](O[C@@H]6O[C@H](CO)[C@@H](O)[C@H](O)[C@H]6O[C@@H]6OC[C@@H](O)[C@H](O)[C@H]6O)[C@H](O)[C@H]5O[C@@H]5O[C@H](CO)[C@@H](O)[C@H](O)[C@H]5O)C(C)(C)C4CC[C@]21C)O[C@@H]3O` (stereo partly drawn), the results for the Potency in assay [1] and in assay [2] were 2.46 µM (active) and 1.95 µM (active), respectively.
In the case of `CC1(C)C[C@H](O)C[C@@]2(C)OC(=O)C=C12`, the max response in assay [1] was 1.12%. For the same compound, the outcome in assay [2] was inactive.
For `O=C(O)c1cc(I)ccc1NC(=O)[C@H](Cc1ccccc1)NCc1ccccc1`, the max response in assay [1] was -2.69%; in assay [2], -1.33%.
In the same order, the values of `CC1=C(COC2OC(CO)C(O)C(O)C2O)C(C(CO)C(=O)O)CC1` (stereo not drawn) are 2.58% and -0.67%.
On to `Cc1cc(Nc2ncc3cc(-c4c(Cl)cccc4Cl)c(=O)n(C)c3n2)ccc1F`, for which the Potency in assay [1] was 1.84 µM (active); in assay [2] it was 2.31 µM (active).
With `C=C[C@@H]1[C@H](O[C@@H]2O[C@H](CO)[C@@H](O)[C@H](O)[C@H]2O)OC=C(C(=O)O)[C@H]1CCOC(=O)/C=C/c1ccc(O)c(O)c1`, the max response in assay [1] was 1.95%; in assay [2], 4.3%.
Turning to `NCc1c[nH]c(=S)n1[C@@H]1CCc2c(F)cc(F)cc2C1`, the compound was called inactive in assay [1]. The max response in assay [2] is -9.28%.
For the compound `COc1c2c(c(C)c3c1C(=O)OC3)OC1(C)CC(O)C34OC(OC)(CC(OC(C)=O)C3(C)C1C2)OC4(C)C` (stereo not drawn), the compound was classed as inactive in assay [1]. Moreover, the max response in assay [2] was -22.1%.
With `Cc1ccc(-c2ccc3ncc4c(c3n2)n(C2CCN(C(=O)[C@H](C)O)CC2)c(=O)n4C)cn1`, the values for the Potency in assay [1] and in assay [2] were 0.146 µM (active) and 0.082 µM (active), respectively.
Turning to `COC(=O)C12CCC(C)C(C)C1C1=CCC3C4(C)CCC(OC(C)=O)C(C)(C)C4CCC3(C)C1(C)CC2` (stereo not drawn), the max response in assay [1] is -3.42%; in assay [2] it was 0.571%.
